From PubChem BioAssay (EPA / NIEHS)
Calls of active or inactive are those of the source. How the source made its calls: active means hit-call score of the fitted dose curve at least 0.9, where 1 is the maximum; inactive means score below 0.9.

Legend:
[1] = read-out: Vascular endothelial growth factor receptor 2 (Homo sapiens) (UniProt P35968); assay: BSK_4H_VEGFRII: BioMAP Diversity Plus: 4H Assay for Vascular endothelial growth factor receptor 2 (VEGFR2) Biomarker Activity (AID 2283031); conditions: primary human endothelial cells (HUVEC); actives raise or lower the signal
Summary of the method: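 Primary human umbilical vein endothelial cells (4H system), 24 h exposure; cell-surface VEGFR2 measured by ELISA. Bidirectional fitting versus DMSO; cytotoxicity checked in parallel by SRB total-protein staining.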

[2] = read-out: Human Leukocyte Antigen - DR isotype (HLADR), HLA-DRA (gene 3122); assay: BSK_BE3C_HLADR: BioMAP Diversity Plus: BE3C Assay for Human Leukocyte Antigen - DR isotype (HLADR) Biomarker Activity (AID 2283032); conditions: primary human bronchial epithelial cells; actives raise or lower the signal
Summary of the method: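 BioMAP BE3C format: human bronchial epithelium, 24 h compound treatment, ELISA detection of HLA-DR, with bidirectional analysis relative to DMSO.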

[3] = read-out: Vascular cell adhesion molecule 1 (VCAM1), VCAM1 (gene 7412); assay: BSK_4H_VCAM1: BioMAP Diversity Plus: 4H Assay for Vascular cell adhesion molecule 1 (VCAM1) Biomarker Activity (AID 2283033); conditions: primary human endothelial cells (HUVEC); actives raise or lower the signal;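 further: cell-surface VCAM-1 protein measured by ELISA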
Summary of the method: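 In this human endothelial (HUVEC) system, biomarker ELISA was run 24 h after compound addition, and total protein in parallel wells was assessed by SRB at 560 nm; DMSO served as negative control.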

[4] = read-out: Interferon-gamma inducible Protein 10 (IP10), CXCL10 (gene 3627); assay: BSK_BE3C_IP10: BioMAP Diversity Plus: BE3C Assay for Interferon-gamma inducible Protein 10 (IP10) Biomarker Activity (AID 2283034); conditions: primary human bronchial epithelial cells; actives raise or lower the signal
Summary of the method: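 BE3C cells (human bronchial epithelial, primary); 24 h exposure; ELISA for IP-10; DMSO-referenced bidirectional fit.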

[5] = read-out: Monokine induced gamma interferon (MIG), CXCL9 (gene 4283); assay: BSK_BE3C_MIG: BioMAP Diversity Plus: BE3C Assay for Monokine induced gamma interferon (MIG) Biomarker Activity (AID 2283035); conditions: primary human bronchial epithelial cells; actives raise or lower the signal
Summary of the method: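 hu bronchial epithelial 1° cells, 24 h cpd; MIG by ELISA; bidirectional fit, DMSO = baseline.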

[6] = read-out: Transforming growth factor beta 1 (TGFb1), TGFB1 (gene 7040); assay: BSK_BE3C_TGFb1: BioMAP Diversity Plus: BE3C Assay for Transforming growth factor beta 1 (TGFb1) Biomarker Activity (AID 2283036); conditions: primary human bronchial epithelial cells; actives raise or lower the signal
Summary of the method: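 TGF-b1 measured via ELISA, 24 h after chemical dosing of human bronchial epithelial cells (BE3C). Overt cytotoxicity assessed in parallel by SRB (0.1%, TCA-fixed, 560 nm); analysis bidirectional relative to DMSO.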

[7] = read-out: Plasminogen activator inhibitor-1 (PAI1), SERPINE1 (gene 5054); assay: BSK_BE3C_PAI1: BioMAP Diversity Plus: BE3C Assay for Plasminogen activator inhibitor-1 (PAI1) Biomarker Activity (AID 2283037); conditions: primary human bronchial epithelial cells; actives raise or lower the signal
Summary of the method: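 In this multiplexed primary-cell system, bronchial epithelial cells receive test chemical and are sampled at 24 h. PAI-1 is read by ELISA, with DMSO serving as negative control for bidirectional fitting.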

[8] = read-out: urokinase plasminogen activator (uPA), PLAU (gene 5328); assay: BSK_BE3C_uPA: BioMAP Diversity Plus: BE3C Assay for urokinase plasminogen activator (uPA) Biomarker Activity (AID 2283038); conditions: primary human bronchial epithelial cells; actives raise or lower the signal
Summary of the method: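 Primary human bronchial epithelial cells, uPA measured by ELISA 24 h after dosing. Bidirectional change relative to DMSO; cytotoxicity checked in parallel cultures by sulforhodamine B total-protein staining.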

[9] = read-out: Urokinase-type plasminogen activator receptor (uPAR), PLAUR (gene 5329); assay: BSK_BE3C_uPAR: BioMAP Diversity Plus: BE3C Assay for Urokinase-type plasminogen activator receptor (uPAR) Biomarker Activity (AID 2283039); conditions: primary human bronchial epithelial cells; actives raise or lower the signal;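 further: uPAR protein level measured by ELISA on the cells; cells exposed to compound for one day before measurement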
Summary of the method: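 Chemically treated human bronchial epithelial cells (lung primary) are assayed for uPAR by ELISA after 24 h, with data fitted in both directions using DMSO as negative control.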

[10] = read-out: Interleukin-6 (IL6), IL6 (gene 3569); assay: BSK_CASM3C_IL6: BioMAP Diversity Plus: CASM3C Assay for Interleukin-6 (IL6) Biomarker Activity for (AID 2283040); conditions: primary human coronary artery smooth muscle cells; actives raise or lower the signal
[11] = read-out: Tissue plasminogen activator (tPA), PLAT (gene 5327); assay: BSK_BE3C_tPA: BioMAP Diversity Plus: BE3C Assay for Tissue plasminogen activator (tPA) Biomarker Activity (AID 2283041); conditions: primary human bronchial epithelial cells; actives raise or lower the signal
Summary of the method: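 Using human lung primary bronchial epithelial cells, tPA was measured by ELISA 24 h after dosing; data fitted relative to DMSO.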

[12] = read-out: Interleukin-8 (IL8), CXCL8 (gene 3576); assay: BSK_CASM3C_IL8: BioMAP Diversity Plus: CASM3C Assay for Interleukin-8 (IL8) Biomarker Activity (AID 2283042); conditions: primary human coronary artery smooth muscle cells; actives raise or lower the signal;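 further: IL-8 protein level quantified by ELISA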
[13] = read-out: Human Leukocyte Antigen - DR isotype (HLADR), HLA-DRA (gene 3122); assay: BSK_CASM3C_HLADR: BioMAP Diversity Plus: CASM3C Assay for Human Leukocyte Antigen - DR isotype (HLADR) Biomarker Activity (AID 2283043); conditions: primary human coronary artery smooth muscle cells; actives raise or lower the signal;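 further: cell-surface HLA-DR protein level quantified by ELISA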
[14] = read-out: Macrophage colony-stimulating factor (MCSF), CSF1 (gene 1435); assay: BSK_CASM3C_MCSF: BioMAP Diversity Plus: CASM3C Assay for Macrophage colony-stimulating factor (MCSF) Biomarker Activity (AID 2283044); conditions: primary human coronary artery smooth muscle cells; actives raise or lower the signal;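 further: M-CSF protein amount quantified by ELISA after 24 h exposure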
[15] = read-out: Low-density lipoprotein receptor (LDLR), LDLR (gene 3949); assay: BSK_CASM3C_LDLR: BioMAP Diversity Plus: CASM3C Assay for Low-density lipoprotein receptor (LDLR) Biomarker Activity (AID 2283045); conditions: primary human coronary artery smooth muscle cells; actives raise or lower the signal;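 further: LDLR protein level on the cell surface quantified by ELISA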
[16] = read-out: Monocyte Chemoattractant Protein-1 (MCP1), CCL2 (gene 6347); assay: BSK_CASM3C_MCP1: BioMAP Diversity Plus: CASM3C Assay for Monocyte Chemoattractant Protein-1 (MCP1) Biomarker Activity (AID 2283046); conditions: primary human coronary artery smooth muscle cells; actives raise or lower the signal;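 further: MCP-1 level quantified by ELISA 24 h after dosing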
[17] = BSK_CASM3C_Proliferation: Cell Proliferation Assessment in the BioMAP Diversity Plus: CASM3C Assay (AID 2283047); conditions: primary human coronary artery smooth muscle cells;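 further: sulforhodamine B total protein stain as relative cell number at 560 nm; sub-confluent cells exposed 48 h before staining; fitted both ways against DMSO so gain or loss of cell number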
[18] = read-out: Monokine induced gamma interferon (MIG), CXCL9 (gene 4283); assay: BSK_CASM3C_MIG: BioMAP Diversity Plus: CASM3C Assay for Monokine induced gamma interferon (MIG) Biomarker Activity (AID 2283048); conditions: primary human coronary artery smooth muscle cells; actives raise or lower the signal;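 further: MIG protein level measured by ELISA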
[19] = read-out: serum amyloid A (SAA), SAA1 (gene 6288); assay: BSK_CASM3C_SAA: BioMAP Diversity Plus: CASM3C Assay for serum amyloid A (SAA) Biomarker Activity (AID 2283049); conditions: primary human coronary artery smooth muscle cells; actives raise or lower the signal;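 further: SAA protein level quantified by ELISA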

Measured: AC50

O=C1C2CC=CCC2C(=O)N1SC(Cl)(Cl)Cl (stereo not drawn)
inactive: [1] | [3] | [9] | [15]
active: [2] 12.3 µM | [4] 11.9 µM | [5] 13.5 µM | [6] 12.7 µM | [7] 12.4 µM | [8] 11.5 µM | [10] 30.9 µM | [11] 11.4 µM | [12] 31.7 µM | [13] 13.4 µM | [14] 28.9 µM | [16] 31.7 µM | [17] 7.03 µM | [18] 34.9 µM | [19] 35 µM

CCCCC(O)(Cn1cncn1)c1ccc(Cl)cc1Cl (stereo not drawn)
active: [2] 16 µM | [4] 26.8 µM
inactive: all other assays above

COc1ccc(-c2ccccc2)cc1NNC(=O)OC(C)C
inactive: all assays above

C=CCOC(=O)C(C)(C)OC(=O)c1cc(-n2c(=O)cc(C(F)(F)F)n(C)c2=O)ccc1Cl
active: [16] 12.9 µM | [19] 0.859 µM
inactive: all other assays above

COc1cc(OC)nc(NC(=O)NS(=O)(=O)c2ncccc2OCC(F)(F)F)n1
inactive: all assays above

CCOP(=S)(OCC)Oc1nc(Cl)n(C(C)C)n1
inactive: all assays above

CCN(CC)C(=O)C(C)Oc1cccc2ccccc12 (stereo not drawn)
active: [17] 0.531 µM
inactive: all other assays above
